Bioassay records as filed in PubChem.
RAD52 inh: blocks human RAD52 DNA annealing; hit rate 0.46% among 360,000; recombinant RAD52 DNA annealing, FRET fluorescence; inhibition, % at 18.7 µM; P43351;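 active = every replicate showing at least 50% inhibition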
NSD2 inh: inhibitors of human histone methyltransferase NSD2; O96028; NSD2 peptide methylation, AlphaScreen, 120 min; inhibition, % at 12.5 µM; hit rate 0.54% among 310,000; AID 743445; in the data active = inhibition above about 50%
CASP6 VEID inh: blocks human caspase-6 cleavage activity | inhibition, % at 12.5 µM | hit rate 0.53% among 350,000 | P55212 | purified caspase-6, Z-VEID-R110 cleavage fluorescence;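 active = mean inhibition across replicates at least about 35%, with every replicate also reaching that limit, limit read from the data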;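 also: 0% = median of neutral control wells and 100% = no fluorescence left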
RAD54 branch: inhibitors of human RAD54 branch migration; inhibition, % at 10.4 µM; Q92698; AID 602329; RAD54 Holliday junction branch migration, FAM/BHQ fluorescence; hit rate 0.14% among 360,000;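 active = mean normalized replicate activity at least 40 and at least half of replicates scoring 40 or more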;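 also: 0% = median of neutral control wells and 100% = median of positive control wells; inhibitors cause a drop in the FAM fluorescence signal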
Target sequence (Q92698 whole entry, looked up): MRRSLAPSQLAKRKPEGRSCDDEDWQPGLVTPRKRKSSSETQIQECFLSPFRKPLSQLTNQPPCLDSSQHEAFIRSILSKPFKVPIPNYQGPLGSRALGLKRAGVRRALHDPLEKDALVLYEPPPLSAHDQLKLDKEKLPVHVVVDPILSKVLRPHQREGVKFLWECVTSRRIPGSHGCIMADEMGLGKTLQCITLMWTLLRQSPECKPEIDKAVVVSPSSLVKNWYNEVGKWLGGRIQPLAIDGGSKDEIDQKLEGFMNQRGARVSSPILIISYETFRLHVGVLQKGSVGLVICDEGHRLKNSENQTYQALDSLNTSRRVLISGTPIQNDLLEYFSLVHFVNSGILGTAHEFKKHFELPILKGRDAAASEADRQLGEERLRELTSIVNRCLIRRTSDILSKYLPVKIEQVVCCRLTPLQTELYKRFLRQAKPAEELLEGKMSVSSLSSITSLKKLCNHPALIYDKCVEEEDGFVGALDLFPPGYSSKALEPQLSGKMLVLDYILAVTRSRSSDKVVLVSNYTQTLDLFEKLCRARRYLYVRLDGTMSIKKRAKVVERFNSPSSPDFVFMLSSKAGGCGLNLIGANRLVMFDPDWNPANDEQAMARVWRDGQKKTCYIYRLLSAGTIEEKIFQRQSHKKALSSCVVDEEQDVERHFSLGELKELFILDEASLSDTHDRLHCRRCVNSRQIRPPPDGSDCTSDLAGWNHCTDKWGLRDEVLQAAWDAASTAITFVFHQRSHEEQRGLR
N-glyco inh: blocks N-linked glycosylation in D54 reporter cells | hit rate 0.23% among 360,000 | reporter increase, % at 12.5 µM | D54 ERlucT glycosylation luciferase reporter, 24 h; percent of 100 nM tunicamycin response;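 active = mean luciferase reporter signal, scaled so untreated is 0 and the glycosylation-blocking control 100, at or above a set limit in every replicate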;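 also: luciferase carries N-glycosylation sites so blocking glycosylation raises the light; 0% = median of neutral control wells and 100% = median of 100 nM tunicamycin wells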
Alpha artifact: AlphaScreen assay artifact in NSD2 counter-screen. shares compounds with NSD2 inh. AlphaScreen artifact counterscreen, preloaded methylated H4 peptide. AC35, µM (titrated, usually from 10 µM), inactives show top-dose activity change, negative = signal loss. AID 1053174. hit rate 9.4% among 1,500; call rule not given here
* = called active by the depositor; i = inactive; / = no result shown. This is a sample that favours compounds with a hit; in the whole collection about 1.2% have one here.

SMILES | RAD52 inh | NSD2 inh | CASP6 VEID inh | RAD54 branch | N-glyco inh | Alpha artifact
CSCCC(NC(=O)c1ccccc1Cl)C(=O)NCC(c1ccc(F)cc1)N1CCOCC1 (stereo not given) | -12 | 141* | -1 | 6 | 1 | -3%
O=C(CN1C(=O)/C(=C/c2ccccc2)Sc2ccccc21)NCCCN1CCOCC1 | -13 | -3 | -4 | -3 | 1 | /
C[C@H]1CN([C@@H](C)CO)S(=O)(=O)c2ccc(-c3cncnc3)cc2O[C@H]1CN(C)C(=O)c1ccc2c(c1)OCO2 | 10 | / | 1 | 9 | / | /
O=C(O)Cc1sc(NC2CCCCC2)nc1-c1ccc(Cl)cc1 | -36 | 99* | -1 | 0 | 5 | -4%
CN1C(=O)c2cc(NC(=O)C3CCCC3)ccc2OC[C@@H]2O[C@H](CC(=O)NCc3ccccc3F)CC[C@H]21 | 15 | / | 1 | / | / | /
Cc1nn(-c2ccccn2)c2c1C(=O)C(Br)CC2 (stereo not given) | / | 100* | / | -12 | 7 | -1%
O=c1cc(O)c2ccc(O)cc2o1 | -12 | / | 0 | -4 | -4 | /
O=C1C(=O)c2cccnc2-c2ncccc21 | 42 | 145* | 61* | / | -18 | -3%
N=C1/C(=C\c2ccc(Br)o2)C(=O)N=C2SC(CC(=O)N3CCCCC3)=NN12 | -41 | 67* | -1 | 1 | 2 | -5%
COc1cccc(C(=O)Nc2nc(-c3ccc(S(=O)(=O)N4CCOCC4)cc3)cs2)c1 | / | 1 | / | -4 | -5 | /
CN(C)CC(=O)Nc1ccc2c(c1)[C@@H]1C[C@H](CC(=O)NCCN3CCCCC3)O[C@@H](CO)[C@@H]1O2 | 7 | / | 1 | -1 | / | /
C/C(=C\C(=O)c1ccccc1)Nc1ccc(O)cc1 | / | 78* | / | 21 | 3 | -4%
C[C@@H]1CN([C@@H](C)CO)S(=O)(=O)c2ccc(C#Cc3ccccc3)cc2O[C@H]1CN(C)C(=O)CN(C)C | 34 | / | 0 | 4 | / | /
CCCNC(=O)N1C[C@H](O)COC[C@H]2O[C@H](CC(=O)N3CCOCC3)CC[C@@H]21 | -7 | / | -1 | 0 | / | /
CC1CN(Cc2cc(=O)n3ccsc3n2)CC(C)O1 (stereo not given) | / | 62* | / | -3 | 2 | 1%
Cc1noc(C)c1NC(=O)Nc1cccc2c1O[C@H](CN(C)CC1CC1)[C@H](C)CN([C@H](C)CO)C2=O | -6 | / | -2 | -8 | / | /
C/C(C/C(C)=C1/SC(=S)NC1=O)=C1\SC(=S)NC1=O | -100 | 132* | / | / | -1 | -15%
Cc1ccccc1NCC(=O)Nc1cc(S(=O)(=O)N2CCCCC2)ccc1C | -10 | 57* | -2 | 1 | 0 | -7%
Cc1nc2c(=O)[nH]c(=S)[nH]c2[nH]c1=O | -349 | 84* | 93* | -2 | 0 | -2%
CC12CCC(C)(c3nc4ccccc4nc31)C2(C)C | -10 | 53* | -3 | -1 | -2 | -3%
COCCN(C(=O)CCC(=O)Nc1ccccn1)C(C(=O)NC(C)C)c1ccc(C)cc1 (stereo not given) | -10 | 60* | / | -9 | 3 | -5%
COc1ccc(NC(=O)Nc2ccc3c(c2)C(=O)N([C@@H](C)CO)C[C@@H](C)[C@@H](CN(C)C(=O)Nc2ccccc2)OCCCC[C@@H](C)O3)cc1 | 18 | / | 1 | 4 | / | /
Cn1c(NNC(=O)c2c(F)cccc2F)cc(=O)n(C)c1=O | -17 | 62* | 24 | / | 1 | -4%
O=C(NCCN1CCCCC1)/C(=C/c1ccco1)NC(=O)c1ccccc1 | -14 | 79* | -8 | -8 | 1 | -2%
CC(=O)NC1=NN(C(C)=O)C(C)(c2cccc([N+](=O)[O-])c2)S1 (stereo not given) | -2 | 99* | -1 | / | 0 | 2%
SMILES | RAD52 inh | NSD2 inh | CASP6 VEID inh | RAD54 branch | N-glyco inh | Alpha artifact
Cc1ccc(NC(=O)CN2C(=O)N/C(=C/c3cc(C)n(-c4cccc(C(=O)O)c4)c3C)C2=O)cc1 | -33 | 77* | 72* | / | 2 | -15%
O=C(Nc1ccc(F)cc1)N1[C@@H]2CNC[C@H]1C2c1ccc(/C=C/c2ccccc2)cc1 (stereo not given in full) | 38 | / | 0 | / | / | /
O=C1C(Cl)=C(N2CCC(C(=O)O)CC2)C(=O)c2ccccc21 | / | 102* | / | / | 6 | 2%
CN(C)c1cc(N/N=C/c2ccc(Cl)cc2)nc(N(C)C)n1 | -9 | 100* | 1 | / | 0 | -4%
O=C(O)c1cc(N/N=C/c2ccc3c(c2)OCO3)ccc1Cl | -20 | 75* | -3 | / | -10 | -2%
CCOc1ccc(N2C(=O)Cc3ccccc3C2=O)cc1 | -13 | 0 | 30 | 3 | 1 | /
C[C@H](CO)N1C[C@H](C)[C@@H](CN(C)C(=O)C2CC2)Oc2cc(C3=CCCCC3)ccc2S1(=O)=O | -2 | / | 5 | 0 | / | /
CN1C(=O)C(CCC(=O)O)NC1=S (stereo not given) | -12 | 77* | 1 | 12 | 1 | -1%
C[C@H](O)C#Cc1ccc2c(c1)O[C@H](CN(C)C(=O)Nc1ccccc1)[C@H](C)CN([C@@H](C)CO)S2(=O)=O | -3 | / | -1 | -5 | / | /
CC(=O)N(C)C[C@@H]1Oc2ncc(C#Cc3ccccc3)cc2C(=O)N([C@H](C)CO)C[C@@H]1C | 17 | / | 0 | -20 | / | /
COc1ccc(C(C[N+](=O)[O-])c2c(C)[nH]n(-c3ccccc3)c2=O)cc1 (stereo not given) | -10 | 92* | 26 | 4 | 5 | -3%
CC1NC(=O)NC1CCCCCC(=O)Nc1ccc(F)cc1 (stereo not given) | -17 | 103* | -3 | / | 2 | 1.9µM*
Cc1ccc[n+](CC(=O)Nc2cc(C(F)(F)F)ccc2Cl)c1 | / | -6 | / | 1 | 1 | /
CCOC(=O)C(C(=O)OCC)c1cc(Br)c2noc3c2c1C(=O)c1ccccc1-3 | / | 97* | / | / | 17 | -14%
C[C@@H]1CCCCO[C@H](CN(C)Cc2ccncc2)[C@H](C)CN([C@H](C)CO)C(=O)c2cc(NC(=O)Nc3cccc4ccccc34)ccc2O1 | 26 | / | 2 | -9 | / | /
CC1=CCC2C(=O)N(c3cccc(C(=O)N(C)C4CCCCC4)c3)C(=O)C2C1 (stereo not given) | / | 89* | / | -3 | -1 | 1%
O=C(CSc1nc(-c2ccccc2)c(-c2ccccc2)o1)Nc1nnc(-c2ccccc2)s1 | / | 76* | / | -11 | -1 | 2%
Cc1ccccc1-c1noc(C23CC4CC(CC(C4)C2)C3)n1 | / | 63* | / | -9 | -1 | 6%
N#Cc1cccc(-c2ccc3c(c2)[C@H]2[C@H](CCN2C(=O)c2ccncc2)[C@H](CO)N3)c1 | / | / | / | -27 | / | /
CO[C@H](CN(C)S(=O)(=O)c1ccc(F)cc1)[C@H](C)CN(C(=O)Nc1ccccc1F)[C@@H](C)CO | 7 | / | 5 | 5 | / | /
COc1ccc(-c2ccc3c(c2)[C@@H]2[C@@H](CCN2C(=O)C2CCC2)[C@H](CO)N3C)cc1 | 29 | / | / | / | / | /
